# Bioassay records from PubChem BioAssay.
# This is a sample that favours compounds with a hit; in the whole collection about 3.4% have one here.
# MITF primary = blocks human microphthalmia-associated transcription factor | 650,000 tested, 0.91% active | AlphaScreen MITF homodimerization, bead proximity signal | inhibition, % at 2.6 µM | O75030 | AID 1259374; in the data active = inhibition above about 50%;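 also: 0% = vehicle wells with protein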
# FBW7 activator = activators of human E3 ligase FBW7. 650,000 tested, 0.13% active. Q969H0. normalized activity (activation), % at 26.1 µM. AlphaScreen FBW7–phospho-cyclin E peptide binding, activator screen; in the data active = normalized activity above about 1.9%;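 also: purified mutant Fbw7 with reduced substrate affinity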
# GPR151 ag = activates the human receptor GPR151 | PathHunter beta-arrestin GPR151 cells, luminescence | 650,000 tested, 1% active | activation, % at 11.2 µM; in the data active = activation above about 4.9%;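 also: 0% = median of compound wells and 100% = cells with positive control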
# Target sequence (Q8TDV0 whole entry, looked up): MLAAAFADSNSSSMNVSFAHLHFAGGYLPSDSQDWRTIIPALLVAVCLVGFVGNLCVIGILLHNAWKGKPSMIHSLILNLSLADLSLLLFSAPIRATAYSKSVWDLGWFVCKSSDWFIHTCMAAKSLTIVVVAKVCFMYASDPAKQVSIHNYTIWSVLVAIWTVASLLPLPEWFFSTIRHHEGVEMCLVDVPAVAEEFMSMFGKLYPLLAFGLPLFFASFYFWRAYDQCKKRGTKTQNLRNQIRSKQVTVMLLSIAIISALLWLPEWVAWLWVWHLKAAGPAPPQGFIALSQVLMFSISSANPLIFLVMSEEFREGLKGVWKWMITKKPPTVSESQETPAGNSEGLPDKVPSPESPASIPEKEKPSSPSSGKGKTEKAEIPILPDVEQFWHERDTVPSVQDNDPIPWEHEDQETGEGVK
# TEAD-YAP block = TEAD-YAP interaction inhibition | inhibition, % at 9.12 µM | 640,000 tested, 1.4% active | HEK-TIYL cells, TEAD-Gal4/YAP UAS-luciferase luminescence; in the data active = inhibition above about 32%;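 also: 0% = median of test compound wells and 100% = reference inhibitor wells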
# GPR151 confirm = human GPR151 activation, confirmation screen; 6,700 tested, under 10 active; activation, % at 11.2 µM; GPR151 PathHunter beta-arrestin cells, luminescence, 90 min; % of EA-reagent control over plate median; AID 1508609; shares compounds with GPR151 ag;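 active = mean percent activation across replicates above the confirmation screen cutoff of 4.91%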
# GPR119 counter = counter-screen for GPR151 activators: effect on human GPR119. shares compounds with GPR151 ag. GPR119 PathHunter beta-arrestin cells, luminescence, 90 min; 0 = compound-well median, 100 = enzyme-acceptor control. activation, % at 11.2 µM. 6,700 tested, 0.3% active. AID 1508611;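 active = mean percent activation in the counterscreen above 29.09%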;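 also: counterscreen on off-target GPR119 to flag nonselective hits from the GPR151 activator screen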
# Numbers without * were called inactive; . = no result shown.
SMILES,MITF primary,FBW7 activator,GPR151 ag,TEAD-YAP block,GPR151 confirm,GPR119 counter
Cc1cc(C(=O)N2CCCC(N3CCOCC3)C2)c(C)o1 (stereo not given),4,0,-1,8,.,.
COC(=O)c1c(NC(=S)Nc2ccc(F)cc2[N+](=O)[O-])sc(C(=O)N(C)C)c1C,-19,0,2,4,.,.
CC(=O)c1cc(CN2CCN(CCCc3ccccc3)C(CCO)C2)cs1 (stereo not given),0,0,-1,12,.,.
CCC(C)NC(=O)c1cnc2scc(-c3ccccc3Cl)n2c1=O (stereo not given),14,0,-1,-2,.,.
COc1cc(C(=O)N2CCN(Cc3cccc(Oc4ccccc4)c3)CC2)cc(OC)c1OC,29,0,0,6,.,.
Oc1cccc(/C=N/Nc2nn[nH]n2)c1,5,0,0,-1,.,.
O=C(Cc1ccccc1[N+](=O)[O-])NNC(=O)Nc1ccc2c(c1)OCO2,-3,0,5.1*,-12,1,-2
COc1ccc(O)c(/C=N/NC(=O)CCC(=O)Nc2cccc(C)c2)c1,30,0,8.7*,23,0,6
CC1CCCC(C)N1c1nnc(NC(=O)c2csc3c2CCCC3)s1 (stereo not given),-10,0,5.8*,-15,-1,8
COc1cccc(/C=N/NC(=O)CNc2cccc(Cl)c2)c1O,12,0,7.2*,17,-1,-13
COCCN1C(=O)C(O)=C(C(=O)c2ccc(C)o2)C1c1ccc(C(C)(C)C)cc1 (stereo not given),-1,0,7.5*,7,0,-2
COc1ccc(C2NC(=O)NC(C)=C2C(=O)OC(C)C)cc1OC (stereo not given),-3,0,0,-9,.,.
COc1ccc(C2C(C#N)=C(C)NC3=C2C(=O)CCC3)c(OC)c1 (stereo not given),1,0,1,9,.,.
CCOC(=O)c1ccc(NC(=O)CCc2nc3cccnc3n2-c2ccccc2)cc1,12,1,0,6,.,.
CC1=C(C(=O)Nc2cccc(C(F)(F)F)c2)C(c2ccc3c(c2)OCO3)C2=C(CC(c3ccccc3)CC2=O)N1 (stereo not given),12,0,-1,7,.,.
OC(COCc1ccc(Cl)cc1)CN1CCCC1 (stereo not given),16,0,1,-9,.,.
c1ccc(Cn2cc(-c3ccc(Nc4nccc(-c5cncc(N6CCOCC6)c5)n4)cc3)cn2)cc1,2,0,6.8*,31,1,24
O=S(=O)(c1ccc(N2CCCC(C(F)(F)F)C2)nc1)N1CCCC1 (stereo not given),-2,0,5.8*,-4,0,3
CC1(C)CC(=O)C2=C(C1)C1(CC(=O)CC(C)(C)C1)Nc1ncnn12 (stereo not given),-17,0,1,11,.,.
O=C(O)CCC(=O)c1ccc(Cc2ccccc2)cc1,4,0,5.3*,5,1,3
CCCCN(CC)C(=O)NCc1noc2ccccc12,-21,0,0,-2,.,.
Cc1ccc2nc(-c3ccccc3)c(-c3ccccc3)nc2c1,-2,1,1,2,.,.
CCC(C)CC(=O)N1CCc2nnc(CNC(=O)CCc3cccnc3)n2CC1 (stereo not given),6,0,9.0*,4,0,-6
O=C(/C=C/c1ccco1)Nc1ccc(S(=O)(=O)N2CCCCC2)cc1,-13,0,13*,5,-1,-8
CCN1CCN(C(c2ccccc2)c2sc3nc(-c4ccco4)nn3c2O)CC1 (stereo not given),-12,0,5.3*,3,-1,2
SMILES,MITF primary,FBW7 activator,GPR151 ag,TEAD-YAP block,GPR151 confirm,GPR119 counter
O=Cc1ccccc1-c1ccc(NCc2c(F)cccc2F)nc1,17,0,-1,-27,.,.
COc1ccc(-c2c(C)nn3c(NCc4cccnc4)cc(C)nc23)cc1,6,0,3,15,.,.
O=c1c2c3c(sc2nc(SCc2ccc4c(c2)OCO4)n1-c1ccccc1)CN(Cc1ccccc1)CC3,11,0,0,-6,.,.
COc1ccc(OC)c(/C=C2\N=C(c3ccccc3OC)OC2=O)c1,13,0,1,-11,.,.
Cc1cccc(CN2CCc3nnc(CNC(=O)c4ccccc4)n3CC2)c1,-2,0,0,0,.,.
Cn1c(=O)[nH]c(=O)c2c1nc1n2CCCN1C1CCCCC1,-9,0,-1,-3,.,.
Cc1cccc(-n2ccnc2SCC(=O)Nc2ccc(F)cc2F)c1C,-4,0,9.3*,-5,0,-4
O=C(CSc1nnnn1-c1ccc2c(c1)OCO2)N1c2ccccc2Sc2ccc(C(F)(F)F)cc21,4,0,0,11,.,.
O=C(CCCn1cnc(-c2ccccc2)cc1=O)NCCc1csc(-c2ccccc2)n1,6,0,9.2*,18,1,6
COc1ccc(OCC(=O)Nc2ccccc2CO)cc1,3,0,9.2*,-15,0,-4
CC(=O)N[C@@H](C)C(=O)NCC1Cc2cc(Cl)cc(-c3ncccn3)c2O1 (stereo not given in full),0,0,0,-8,.,.
O=c1oc2ccc(Br)cc2cc1-c1csc(-c2ccccc2)n1,-13,0,5.2*,5,-1,-2
CCN(CC)N=Nc1ccc(S(=O)(=O)NC(C)=O)cc1,-9,0,0,-4,.,.
COc1ccc(S(=O)(=O)Nc2ccc(F)c(F)c2)cc1C,8,0,14*,3,1,2
CCOc1cc(CN2CCN(Cc3ccc4c(c3)OCO4)CC2)ccc1OC,31,0,3,3,.,.
O=C(NCc1ccccc1Cl)c1nnc(-c2ccccc2)o1,6,0,5.0*,-14,0,-5
O=C(Cc1ccc(Cl)cc1Cl)N1CCN(c2ccc(O)cc2)CC1,4,1,5.2*,-7,0,-3
CCCn1cc(SCC(=O)Nc2ccc(OCC)cc2)c2ccccc21,-11,0,0,20,.,.
CCOC(=O)c1c(NC(=O)C(C)Sc2nnc(CNC(=O)c3ccco3)n2-c2cccc(Cl)c2)sc2c1CCC2 (stereo not given),5,0,1,7,.,.
CN(C)S(=O)(=O)c1ccc(NC(=O)/C=C/c2ccco2)cc1,7,0,8.3*,-23,1,4
COc1ccc(NC(=O)CC(C)S(=O)(=O)c2ccc3c(c2)OCC(=O)N3)cc1OC (stereo not given),-15,0,9.6*,-1,-1,-6
O=C(Nc1nc2n(n1)C(c1ccc(F)cc1)CC(c1ccccc1)N2)c1cccnc1 (stereo not given),3,0,5.7*,13,0,4
Cn1c(=O)c2c(ncn2CC(=O)N/N=C/c2cccc(F)c2)n(C)c1=O,-2,0,5.6*,-4,0,-6
O=C(CN1C(=O)C2C3C=CC(C3)C2C1=O)N1CCN(c2cccc(Cl)c2)CC1 (stereo not given),4,0,-1,16,.,.
CN(C)CCCN(Cc1ccc2c(c1)OCO2)C(=O)NC1CCCCC1,6,0,5.2*,-1,0,-3
